The values that follow come from PubChem BioAssay AID1851 (National Center for Advancing Translational Sciences (NCATS), 2009).

As usually defined, the AC50 is the concentration at which the activity in the assay is half-maximal.

Where “and” joins values, the source holds several entries; their conditions need not be identical. Equal entries are not always repeated. About 4,000 (25%) of roughly 16,000 compounds were called active. Roughly 26% stayed inconclusive and do not appear here. Not all results are given here. Values without a mark were called inactive. The call rests on the fitted dose curve; in most records, active means well fitted curve in the direction sought with a large enough effect; inconclusive means small, poorly fitted or top-dose-only effect, or effect the other way; inactive means no such curve, though single readings can be large or run the other way.
On the % scale 0 is the no-effect control and ±100 the full control effect.

The target of this test is Cytochrome P450 2C9 (Homo sapiens) (UniProt P11712). In words: Cytochrome panel assay with activity outcomes. The settings on record: recombinant CYP, pro-luciferin dealkylation, luminescence, p450-cyp2c9; series mostly up to 57.1 µM; activity, negative = inhibition: at the top concentration.
Sequence of Cytochrome P450 2C9 (Homo sapiens) (P11712 whole entry, looked up): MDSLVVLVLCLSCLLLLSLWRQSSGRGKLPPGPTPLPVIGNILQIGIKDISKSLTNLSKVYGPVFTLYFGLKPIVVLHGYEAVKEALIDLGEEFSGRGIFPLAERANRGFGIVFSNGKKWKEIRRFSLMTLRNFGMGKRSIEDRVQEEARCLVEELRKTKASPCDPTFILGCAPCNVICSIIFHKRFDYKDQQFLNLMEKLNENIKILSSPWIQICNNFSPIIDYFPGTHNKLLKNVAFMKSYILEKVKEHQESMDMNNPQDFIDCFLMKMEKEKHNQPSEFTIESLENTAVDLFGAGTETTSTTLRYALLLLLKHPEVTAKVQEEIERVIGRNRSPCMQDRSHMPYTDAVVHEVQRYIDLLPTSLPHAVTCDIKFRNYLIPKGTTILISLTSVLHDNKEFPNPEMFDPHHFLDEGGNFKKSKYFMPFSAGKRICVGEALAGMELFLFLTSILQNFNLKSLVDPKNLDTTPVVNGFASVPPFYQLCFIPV
Regarding `CC(=O)OCC(=O)[C@@]1(OC(C)=O)[C@H](C)C[C@H]2[C@@H]3C[C@H](F)C4=CC(=O)C=C[C@@]4(C)[C@]3(F)[C@H](O)C[C@@]21C`, the activity, negative = inhibition is -50.1% [at 25.6 µM].
`C/C(=N\[N+](C)(C)C)c1ccc(C)c(C)c1`: the activity, negative = inhibition was 13% [at 11.4 µM].
`COc1ccc(NC(=O)N2CC[C@@]3(CCCN(C(=O)c4cnccn4)C3)C2)cc1`: the “activity, negative = inhibition” value was -2.53%.
`Nc1ccc(S(=O)(=O)NCc2nccs2)cc1`: the activity, negative = inhibition was -21.4% [at 11.4 µM].
Same read-out and setting: in the case of `CC(C)=NO[C@@H](C)c1cn([C@H](CO)Cc2ccccc2)nn1` it was 16.5% [at 11.4 µM] and 5.66% [at 11.4 µM].
Take `C[C@@H]1CC[C@@H]2C(=O)N3[C@@H](CC[C@@H](C)[C@@H]3c3ccc(-c4ccco4)cc3)C(=O)N2[C@H]1c1ccc(-c2ccco2)cc1`: the “activity, negative = inhibition” value was -27.5% [at 11.4 µM].
With `CCCC[C@H](CC)CN1CN(C[C@@H](CC)CCCC)CC(C)(N)C1`, the activity, negative = inhibition was -3.68% [at 25.6 µM].
The same measure, in the same setting: in the case of `O=C(O)C[C@H](Cc1ccc2c(c1)OCO2)C(=O)O` it was -23.6% [at 11.4 µM].
Turning to `CN(C)c1ccc(-c2cncnc2Nc2ccc(F)cc2)cc1`, the “activity, negative = inhibition” value was -2.26% [at 2.29 µM].
Consider `C[C@@]12CC(=O)[C@@H]3[C@@H](CCC4=CC(=O)CC[C@]43C)[C@@H]1CC=C2CC(=O)O`, for which the activity, negative = inhibition is 4.34% [at 11.4 µM].
Regarding `CN(C)CCCN1CC(C(=O)O)CC1=O` (stereo not drawn), the “activity, negative = inhibition” value is -8.24%.
For the molecule `COC(=O)C1=C(C)OC(N)=C(C#N)C1c1cc(OC)ccc1OC` (stereo not drawn), the AC50 is 5.01 µM (active).
Consider `Cn1cnnc1SCC(=O)OCN1C(=O)c2ccccc2C1=O`, for which the “activity, negative = inhibition” value was -14.3%.
For the molecule `O=C(CNC(=O)/C(=C\c1ccccc1)NC(=O)c1ccc(Br)cc1)OCc1ccccc1`, the half-maximal activity concentration (AC50) was 3.55 µM (active).
Take `CC(C)C(=O)NCCc1nc2ccccc2n1CCCOc1ccc(Cl)cc1`: the AC50 was 3.16 µM (active).
For `Cc1cc(C)c(-c2cc([C@H](C)O/N=C\[C@@H](C)[C@H](OCc3ccccc3)C(C)C)on2)c(C)c1`, the activity, negative = inhibition was -7.67% [at 11.4 µM].
With `Cc1ccc(C(=O)Nc2cc(Cl)ccc2OC(=O)c2ccc(C)cc2)cc1`, the AC50 is 14.1 µM (active).
Regarding `COC(=O)C1(Cc2ccccc2)C=C2C(=C(C)C(=O)C2C)CN1` (stereo not drawn), the “activity, negative = inhibition” value is -21.6%.
Take `O=c1c2c(-c3ccc(Cl)cc3)csc2nc2n1CCC2`: the half-maximal activity concentration (AC50) is 14.1 µM (active).
As to `Cc1ccc(NC(=O)CSc2nnc(-c3ccncc3)o2)cc1`, the concentration at half-maximal activity (AC50) is 3.55 µM (active).
As for `c1ccc(/C(=N/Nc2nc3ccccc3s2)c2ccccn2)cc1`, the “activity, negative = inhibition” value is -23.7% [at 11.4 µM].
For `CCCCCOc1ccc(NC(=O)C(=O)NCCC2=CCCCC2)cc1`, the “activity, negative = inhibition” value was -0.0982%.
On the same count and under the same terms, the figure for `c1ccc(CNc2ncnc3ccc(-c4cccnc4)cc23)cc1` is 8.31% [at 2.29 µM].
Regarding `C#CCCCO/N=C1/[C@H]2O[C@@H]2[C@@H](O)[C@H]2[C@H]1CCn1c(=O)n([C@@H](CC)c3ccccc3)c(=O)n12`, the activity, negative = inhibition is 4.97% [at 11.4 µM].
On the same count and under the same terms, in the case of `CCn1c(SCC(=O)OC)nnc1C1CCCCC1` it was 3.81%.
For the molecule `COC(=O)CCC(=O)Nc1cccc(C(=O)Nc2cccc(Cl)c2)c1`, the AC50 is 3.16 µM (active).
For the molecule `O=C1[C@H]2[C@H]3[C@H](O)[C@H](O)C/C(=N/OC[C@@H](O)COCc4ccco4)[C@@H]3CC[C@@H]2C(=O)N1C[C@@H]1CCCO1`, the activity, negative = inhibition is 39.3% [at 11.4 µM].
For the molecule `Cc1ccc(S(=O)(=O)N[C@@H]2COC(=O)C/C=C\[C@H](C)COC(=O)N[C@@H](C)C(=O)C/C=C\[C@H]2C)cc1`, the activity, negative = inhibition was 7.18% [at 11.4 µM].
Same read-out and setting: in the case of `CCCC[C@@H]1C[C@H]1C(NC(=O)Cc1ccccc1)c1ccc(-c2ccccc2)cc1` (stereo partly drawn) it was -22.7%.
`COC(=O)[C@@]1(Cc2ccccc2)[C@H]2c3cc(C(=O)N4CCCC4)n(Cc4nc5ccccc5[nH]4)c3C[C@H]2CN1C(=O)c1ccccc1`: the AC50 was 1 µM (active).
Consider `C[C@H]1COC(=O)[C@H]2CCCN2C(=O)[C@@H](C)COC(=O)[C@H](Cc2ccccc2)NC1=O`, for which the activity, negative = inhibition was 13.4% [at 11.4 µM].
Consider `COc1ccc(NC(=O)CCOc2ccccc2)cc1`, for which the AC50 is 11.2 µM (active).
With `COCCCN=CC1=C(O)CC(C)(C)CC1=O`, the “activity, negative = inhibition” value is -24.3%.
As to `CCn1c(=O)c2[nH]c(-c3ccccc3)nc2n(CC)c1=O`, the “activity, negative = inhibition” value is 3.25%.
On to `CCCC[C@@H]1C[C@H]1C(NC(=O)c1ccco1)c1ccc(-c2ccccc2)cc1` (stereo partly drawn), for which the concentration at half-maximal activity (AC50) is 3.16 µM (active).
As to `CCOc1ccc(NCc2nnc(SCc3ccccc3Cl)n2-c2ccccc2)cc1`, the AC50 is 7.94 µM (active).
With `c1ccc2c(c1)oc1c(NCCCn3ccnc3)ncnc12`, the AC50 is 0.447 µM (active).
On to `Fc1ccc(Nc2ncnc3ccc(-c4ccoc4)cc23)cc1`, for which the activity, negative = inhibition is -12.3% [at 2.29 µM].
On to `CCOC(=O)CSc1nnc(CSc2nc3sc4c(c3c(=O)[nH]2)CCCC4)n1-c1ccccc1`, for which the AC50 is 5.01 µM (active).
Take `CCOC(=O)N/N=C1/C[C@@H](O)[C@@H](O)[C@@H]2[C@@H]3C(=O)N(C(C)(C)C)C(=O)[C@H]3CC[C@@H]12`: the activity, negative = inhibition is 6.14% [at 11.4 µM].
`Fc1ccc(NC(=S)NCCc2ccccc2)c(F)c1F`: the concentration at half-maximal activity (AC50) was 5.01 µM (active).
With `CS(=O)(=O)Nc1cccc(-c2nccc(-n3ccnc3)n2)c1`, the activity, negative = inhibition is -8.16% [at 2.29 µM].
With `Cn1c(=O)c2c(nc(NCCNc3nc4c(c(=O)n(C)c(=O)n4C)n3C)n2C)n(C)c1=O`, the activity, negative = inhibition was 3.94% [at 11.4 µM].
`C/C(=N\NC(=O)c1ccncc1)c1ccc2ccccc2c1O`: the AC50 is 0.1 µM (active).
On to `O=c1cc(N2CCCCC2)c(-c2ccccc2)nn1Cc1ccccc1Cl`, for which the AC50 is 20 µM (active).
For `CS(=O)(=O)N(CC(=O)Nc1cccc(F)c1)c1cccc([N+](=O)[O-])c1`, the half-maximal activity concentration (AC50) was 3.55 µM (active).
The same measure, in the same setting: in the case of `O=C(COc1cccc(NC(=O)c2cccc([N+](=O)[O-])c2)c1)c1ccc(Br)cc1` it was 0.891 µM (active).
As for `Nc1nc(N)[n+]([O-])c(N)c1NCO`, the activity, negative = inhibition is 6.07% [at 11.4 µM].
For the molecule `CNC(=O)c1sc(-c2cccnc2)nc1C`, the “activity, negative = inhibition” value was -12.4%.
For `CN(C)c1ccc(-c2cncnc2N(C)Cc2ccco2)cc1`, the activity, negative = inhibition was -17.3% [at 2.29 µM].
Regarding `Clc1cccc(N/N=C/c2ccc(N3CCOCC3)cc2)c1`, the “activity, negative = inhibition” value was -27.1%.
Same read-out and setting: the figure for `Cc1cccc(N2CCN(CC(=O)Nc3ccc(-n4cnnn4)cc3)CC2)c1C` is -11.3%; for `COc1ccccc1CN1CCCC2(CCNCC2)C1` it is -6.14%; for `CS(=O)(=O)N1CCC2(CCCN(C(=O)Nc3cccc(C#N)c3)C2)CC1` it is -4.46%.
For `c1c[nH]c(CN2CCOCC2)n1`, the activity, negative = inhibition was -9.4% [at 11.4 µM].
Consider `Clc1cccc(C=NC=Nc2cccc(Cl)c2)c1`, for which the “activity, negative = inhibition” value is -9.46%.
In the case of `O=C(O)/C=C\C(=O)N1Cc2cc3ccccc3nc2C1`, the activity, negative = inhibition was 10.3% [at 11.4 µM].
As for `N#Cc1cccc(-c2nc3cnc(N4CCNCC4)nc3n(C3CC3)c2=O)c1`, the concentration at half-maximal activity (AC50) was 0.631 µM (active).
As for `O=C(O)CSc1ncnc2sc3c(c12)CCC3`, the “activity, negative = inhibition” value was -25.3%.
For the molecule `Cc1[nH]c(N)nc(=S)c1CCCNc1ccccc1`, the activity, negative = inhibition was -9.42% [at 11.4 µM].
With `Cc1ccc(N=Nc2c(N)n(-c3ccccc3)[nH]c2=O)cc1`, the AC50 was 7.94 µM (active).
For the molecule `OCCNc1ncnc2nc[nH]c12`, the activity, negative = inhibition is -11.4% [at 11.4 µM].
Same read-out and setting: in the case of `COc1ccc(NC(=O)CC#N)cc1OC` it was -4.95%.
Take `O=C(c1ccco1)N1CCC[C@@]2(CCN(Cc3nccs3)C2)C1`: the “activity, negative = inhibition” value is -3.46%.
Still for that read-out and setting: the figure for `COc1ccc(-n2c(=O)c(-c3cn(C)c4ccccc34)nc3cnc(OC)nc32)cc1` is -6.46%; for `Cc1cccc(OCC(=O)NNC(=O)CSc2ncc(C#N)c(N)n2)c1` it is -30.1%.
As for `CC(C)CN1CCC2(CC1)CCN(C(=O)c1cccc(F)c1)CC2`, the “activity, negative = inhibition” value is 0.497%.
Turning to `N#CC1(Nc2ccc(-c3ccc(NC4(C#N)CCCC4)cc3)cc2)CCCC1`, the activity, negative = inhibition is -5.08% [at 11.4 µM].
Consider `Cc1ccn2cc(CSc3ccccc3N)nc2c1`, for which the “activity, negative = inhibition” value was -1.78%.
As to `Cc1ccc(S(=O)(=O)NNc2ccccc2)cc1`, the AC50 is 8.91 µM (active).
As for `COc1ccc(Cc2ccccc2C(=O)O)c2ccccc12`, the half-maximal activity concentration (AC50) was 3.98 µM (active).
With `COCOc1cc(OC)ccc1C(=O)/C=C\c1ccc2c(c1)OCO2`, the AC50 was 2.51 µM (active).
Regarding `Cn1nc(C(F)(F)F)c(/C=N/OC(=O)c2ccccc2Cl)c1SCc1ccc(Cl)cc1`, the half-maximal activity concentration (AC50) was 3.98 µM (active).
Still for that read-out and setting: the figure for `Cc1cccc(-c2nsc(SCC(=O)Nc3nccs3)n2)c1` is 1.58 µM (active).
On to `O=C(O)C(Cl)(c1ccccc1)c1ccccc1`, for which the activity, negative = inhibition is -22.8% [at 11.4 µM].
On the same count and under the same terms, in the case of `C[C@@H](CNC(N)=O)NC(N)=O` it was 20.8% [at 11.4 µM]; in that of `C/C(CCN1CCCc2nc(C)c(C)cc21)=N\O[C@@H](C)c1cn([C@H](CO)Cc2ccccc2)nn1`, -12.1% [at 11.4 µM].
For `CCOc1cc(/C=C2\C(=O)N(Cc3ccc(C)cc3)C(C)=C2C(=O)OC)ccc1O`, the AC50 was 1.41 µM (active).
Consider `CN(C)CC/C=C1\c2ccccc2CSc2ccccc21`, for which the activity, negative = inhibition was 1.47% [at 25.6 µM].
As to `COc1cc2cc3c(N)c(C(=O)Nc4sc(C)c(C)c4C#N)sc3nc2cc1OC`, the “activity, negative = inhibition” value is -13.7%.
Consider `Cc1cc(C)cc(C(=O)N(NC(=O)Nc2ccc(Cl)cc2)C(C)(C)C)c1`, for which the AC50 was 5.01 µM (active).
In the case of `COc1ccc([C@H](O)c2ccccn2)cc1`, the activity, negative = inhibition was -12.5% [at 11.4 µM].
Take `O=C(c1cccc(F)c1)N1CCC[C@@]2(CCN(c3ccncc3)C2)C1`: the “activity, negative = inhibition” value is -15.9%.
